Test results published in PubChem BioAssay AID686971 (National Center for Advancing Translational Sciences (NCATS), 2013).
The campaign covered roughly 360,000 compounds. About 7,500 (2.1%) were called active. Inconclusive results (about 8%) are left out. The list comes from a sample in which actives are over-represented; it also holds similar structures and randomly drawn compounds. Unmarked numbers belong to inactive results. The call rests on the fitted dose curve; in most records, active means well fitted cell-killing curve with a large enough effect; inconclusive means small, poorly fitted or top-dose-only effect, or effect the other way, or another doubt; inactive means no such curve, though single readings can be large or run the other way.

experiment: qHTS for induction of synthetic lethality in tumor cells producing 2HG: qHTS for the HT-1080-IDH1KD cell line; conditions: HT-1080 IDH1 knockdown viability, ATP luminescence, 48 h; series mostly up to 46.1 µM; activity, negative = toxicity: at the top concentration;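 on activity, negative = toxicity: 0% = DMSO wells and -100% = cell-free medium wells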
Outline: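 CellTiter-Glo luminescence after 48 h compound exposure at 37 degrees C of IDH1-knockdown HT-1080 cells in 5% FBS RPMI. %Activity scaled between DMSO wells and cell-free media wells, with curves fitted and assigned curve classes.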
Potency means the concentration at half of the fitted maximal effect.

SMILES | activity, negative = toxicity [%] | Potency
CN(C)CCCN(C(=O)c1ccc(S(=O)(=O)N2CCCCCC2)cc1)c1nc2ccc(Br)cc2s1 |  | 16.4 µM (active)
CC(C)(C)C(=O)Cn1c(NCCO)nc2ccccc21 | 2.2 | 
CCOC(=O)N1CCN(C(=O)c2ccc(S(=O)(=O)Nc3cccc(C(F)(F)F)c3)cc2)CC1 | -0.977 | 
O=C(OCc1cn([C@H]2C[C@H](c3ccccc3)N(C(=O)c3cccs3)C[C@@H]2O)nn1)c1ccccc1 | 1.07 | 
COc1cc(OC)cc(C2=Cc3ccccc3C(CC(=O)c3ccco3)N2c2ccc(-c3cnc(OC)nc3)cc2)c1 (stereo not given) | -0.402 | 
CCN(CC)CCOCCOc1ccc(Cl)c2ccccc12 | -5.77 | 
CCCC(=O)N1CCC1(C)C(=O)NCc1ccc(C(C)C)cc1 (stereo not given) | 19.5 | 
CCOC(=O)[C@]12CCCC=C1N(CCC1=CCCCC1)C(=O)[C@H](CC(=O)NCCCOC)C2 | -13.6 | 
Cc1cccc(N(Cc2ccccc2)C(=O)c2ccccc2F)c1 | -0.932 | 
CCc1oc(-c2ccc(OC)cc2)c(C(=O)OCCCCCO)c1C(C)OCCO (stereo not given) | -13.9 | 
OCCN1CCN(c2ncnc3c2ncn3[C@H]2CN(Cc3ccco3)C[C@@H](CO)O2)CC1 | 20.7 | 
COC(=O)C1=C(Nc2ccc(C)cc2)C=C(C)C(C(=O)OC)C1c1ccc(F)cc1 (stereo not given) |  | 11.2 µM (active)
CC(C)NC(=O)C1(C)CCCCCN1C(=O)c1ccc(-c2ccccc2)cc1 (stereo not given) | 11.9 | 
Cc1c(C(=O)N/N=C/c2ccccc2)[nH]c2c([N+](=O)[O-])cccc12 |  | 0.517 µM (active)
COc1ccc(OCCCC(=O)Oc2ccc(OC)cc2)cc1 | -2 | 
COC(=O)C[C@H]1C=C[C@@H](NS(=O)(=O)c2ccc(C)cc2)[C@@H](CO)O1 | 15.1 | 
Cc1cccc(-c2cnc(C(O)c3cc(C)cc(C)c3)[nH]2)c1 (stereo not given) | -12.6 | 
CNc1cnc(-c2cc(OC)c(OC)c(OC)c2)cn1 | 17.9 | 
C=CCOc1ccccc1/C=N/NC(=O)Cc1ccccc1 | 5.83 | 
OC[C@@H]1CN(Cc2ccc(-c3ccccc3)cc2)C[C@H](n2cnc3c(NC4CCCC4)ncnc32)O1 |  | 20.6 µM (active)

SMILES | activity, negative = toxicity [%] | Potency
COc1ccc(S(=O)(=O)NC(=O)C2(C)CCN2C(=O)c2ccccc2CCc2ccccc2)cc1 (stereo not given) | 0.309 | 
CCOc1ccc(-c2cc(C(=O)N/N=C/c3ccc(O)cc3)c3ccccc3n2)cc1 |  | 5.8 µM (active)
Cc1cc(C)nc(SCC(=O)N(C)C)n1 | 25.2 | 
O=C(Nc1ccccc1)c1ccccc1OCc1ccccc1 | 21 | 
N#CCCN(C(=S)Nc1ccc(Cl)c(Cl)c1)C1CCCCC1 | -6.17 | 
CN(Cc1ccccc1)C(=O)CCC1CCN(C(=O)c2ccco2)CC1 | 0.423 | 
CC(C)(O)C(=O)NN(C(=O)c1ccccc1)c1cccc(Br)c1 | 11.4 | 
COC(=O)c1ccc2nc(-c3ccc(Cl)cc3)c(Cc3cccc(F)c3)n2c1 | 9.38 | 
CN(C)c1ccc(C2N(C)C(=O)c3ccccc3N2C)cc1 (stereo not given) | -14.3 | 
N#CCCN(C(=O)Nc1ccc(Cl)c(Cl)c1)C1CCCCC1 | -16.4 | 
Cc1noc(C)c1C(=O)N1CCC1(C)C(=O)NS(=O)(=O)c1ccc(C#N)cc1 (stereo not given) | 21.7 | 
Cc1ccc(OS(=O)Nc2cccc3nccnc23)cc1 (stereo not given) |  | 11.2 µM (active)
Cc1cccc(OCC(=O)NCCNC(=O)c2cccnc2)c1 | -4.95 | 
COc1cccc(-n2c(SCC(=O)NC3CCCCC3)nc3n[nH]c(C)c3c2=N)c1 |  | 18.4 µM (active)
CCOC(=O)C(=Cc1ccccc1)C(=O)c1ccccc1 |  | 18.4 µM (active)
CCNC(=O)C1CCCN(C(=O)c2ccc(OC)cc2OC)CC1 (stereo not given) | 10.3 | 
Nc1ccccc1-c1nc2ccncc2[nH]1 | -0.0305 | 
O=C(Nc1ccc2nc3n(c(=O)c2c1)CCCC3)c1ccc(Cl)nc1 | 14.3 | 
CCc1ccc2c(c1)NC(=O)C2(C)Cc1ccc(OC(F)(F)F)cc1 (stereo not given) |  | 23.1 µM (active)
COc1ccc(NC(=O)NCc2ccc3c(c2)OCO3)c(OC)c1 | 12.4 | 

SMILES | activity, negative = toxicity [%] | Potency
Cn1c(CC(=O)NNC(=O)c2ccccc2F)nc2ccccc21 | 0 | 
Cc1cccc(C)c1NC(=O)C(c1cccc2ccccc12)n1c(=O)c(-c2ccco2)nc2ccccc21 (stereo not given) | -25.8 | 
COC(=O)[C@]12CCCCC=C1N(Cc1ccccc1)C(=O)[C@H](CC(=O)NCc1ccc(C)o1)C2 | 7.74 | 
CC1(C)CC(=O)C=C(c2ccc(COC(=O)c3cc(F)cc(F)c3)cc2)C1=O | -10 | 
Cc1ccc(S(=O)(=O)N2CCC(C(=O)NCCC3=CCCCC3)CC2)cc1C | 1.26 | 
CC(=O)c1cccc(NC(=S)N2CCCC2)c1 | 11.1 | 
Nc1ncnc2c1ncn2[C@@H]1O[C@H](C(=O)N2CCCN(Cc3ccccc3F)CC2)[C@@H](O)[C@H]1O | 12.2 | 
Cc1ccc(S(=O)(=O)Oc2ccc(/C=N/NC(=O)c3ccncc3)cc2)cc1 | -19.2 | 
CCOc1cc(NC(=O)c2ccccc2C(=O)O)c(OCC)cc1NC(=O)c1ccccc1F | 0.297 | 
O=C(COc1ccc(Cl)cc1Cl)N/N=C/c1ccccn1 | -20 | 
CC1(C(=O)NS(=O)(=O)c2cccc(F)c2)CCN1C(=O)Cc1cc(F)ccc1F (stereo not given) | 3.61 | 
CCCSc1nc(NCc2ccco2)c2c3c(sc2n1)COC(C)(CC)C3 (stereo not given) | 14.4 | 
NCCCCC(C(=O)O)N(C(=O)OCc1ccccc1)C(=O)OCc1ccccc1 (stereo not given) | 27.1 | 
Oc1c(C(c2ccccn2)N2CCOCC2)ccc2cccnc12 (stereo not given) |  | 0.251 µM (active)
COc1ccc(/C=N/Nc2ccccc2C(=O)O)cc1 | -4.19 | 
Cc1ccc(-c2ccc(CN3C(C)C(=O)N(Cc4cn(CCC5OCCCO5)nn4)CCS3(=O)=O)cc2)cc1 (stereo not given) | -11.1 | 
CCOC(=O)N(C)c1c(CC)nc2c(OCc3ccccc3C(=O)OC)cccn12 | -3.5 | 
COc1ccc(CC2c3cc(OC)c(OC)cc3CC[N+]2(C)CCC(=O)OCCCCCOC(=O)CC[N+]2(C)CCc3cc(OC)c(OC)cc3C2Cc2ccc(OC)c(OC)c2)cc1OC (stereo not given) |  | 20.6 µM (active)
Cc1ccc(CCC(=O)Nc2ncc(Cc3cc(Cl)ccc3Cl)s2)o1 |  | 1.16 µM (active)
O=C(NCc1ccccc1)C(c1ccc(F)cc1)N1CCN(C(=O)C2CCCO2)CC1 (stereo not given) | 21.4 | 
